Data taken from ChEMBL document CHEMBL1201862, “PubChem BioAssay data set” (2004).
About 140 (12%) of roughly 1,200 compounds were called active. The calls are words filed in the database; no cut-off is given here. The full list was thinned out, with actives kept by preference.

Test: restoration of mutant CFTR halide transport – FRT cells, YFP quenching, cherry-pick, dose response (AID 743402)
Format: functional, cell-based

AbsAC35, active:
COc1ccc(C2=Nn3c(nnc3-c3ccccc3OC)SC2)cc1OC1CCOC1 (stereo not given) 160 µM, CCN(CC)CCC(=O)Nc1cccc2c1C(=O)c1ccccc1C2=O 40.8 µM, O=C(OCc1ccc(Br)cc1)c1cc([N+](=O)[O-])ccc1N1CCOCC1 28.4 µM, COc1ccc(C2C3=C(COC3=O)Oc3cc4c(cc32)OCO4)cc1OC (stereo not given) 116 µM, N#Cc1ccc(-c2cccs2)nc1SCc1cccnc1 107 µM, COc1ccc(NC(=O)C(=O)NCC2CCCN2S(=O)(=O)c2cccs2)cc1 (stereo not given) 87.6 µM, CC(=O)Nc1ccc(S(=O)(=O)N2c3ccccc3C(C)=CC2(C)C)cc1 42.7 µM, O=c1c(O)c(-c2cccs2)oc2ccc(Cl)cc12 30.3 µM, CCc1ccc(OCCNc2cc(N3CCNC(C)C3)ccc2[N+](=O)[O-])cc1 (stereo not given) 58.8 µM, CC(=O)c1cccc(-c2ccnc3c2CC(C(=O)NCc2ccco2)O3)c1 (stereo not given) 40.3 µM
